The campaign covered roughly 48,000 compounds. About 13,000 (27%) showed an effect of 50% or more. The list shows a part of the results.

For this assay, the system named is Wolbachia pipientis. Kind of assay: Anti-Wolbachia Cell-Based Screen. It counts as functional. Further details: scale not given: in the data most compounds retested in dose-response had high values. Conditions: 5 µM.
Regarding `O=C(Cc1cccs1)NCC1(O)CCSC1` (stereo not drawn), the “Percent Effect” value is 0.8903%.

For `Cc1cccc(Cl)c1NC(=O)Cn1cc(C(=O)O)ccc1=O`, the “Percent Effect” value was 9.076%. In the case of `Cc1nc(-c2ccccc2)sc1CSC(C)C(N)=O` (stereo not drawn), the “Percent Effect” value is -3.877%.

Regarding `CC(C)N(C)C(=O)CN1C(=O)OC[C@@H]1c1ccccc1`, the “Percent Effect” value is reported as -15.23%. For `CCc1cnc(CN(C)C(=O)NC2CCN(CC3CC3)C2)s1` (stereo not drawn), the “Percent Effect” value is given as -7.872%.

As for `O=C(O)C(F)(F)F.c1coc(CN2CCO[C@H]3[C@@H](OCC4CC4)CC[C@@H]32)c1`, the “Percent Effect” value amounted to 73.75%.

In the case of `Cc1noc(C)c1CNC(=O)N1CCC(NS(C)(=O)=O)CC1`, the “Percent Effect” value is -20.1%. As for `CNC(=O)NC(=O)Cn1cc(-c2ccccc2)cn1`, the “Percent Effect” value came to -1.753%. As for `O=C(NCCc1ccccc1Cl)NCC1(O)CCSC1` (stereo not drawn), the “Percent Effect” value is reported as 5.482%. Turning to `Clc1ccc(CNc2ccc(Cl)cn2)cc1`, the “Percent Effect” value is -12.24%. As for `CN1CCN([C@@H]2CCN(CC3=Cc4cc(Cl)ccc4OC3)C[C@H]2O)CC1`, the “Percent Effect” value is -16.81%.

For `Cc1cc(C2CCC2)nc(N2CC(n3cccn3)C2)n1`, the “Percent Effect” value is given as 18.14%. Regarding `CN(C(=O)CCc1cccs1)C1CCCN(C2Cc3ccccc3C2)C1` (stereo not drawn), the “Percent Effect” value came to -51.14%. For the compound `COc1cc(/C=C/c2ncc(C(=O)O)s2)cc(Cl)c1OC`, the “Percent Effect” value amounted to 96.03%. Consider `COCCNC(=O)[C@]12COC[C@H]1CN(c1cc(OC)ncn1)C2`, for which the “Percent Effect” value is listed as -2.209%. As for `O=c1cc(CN2C[C@H]3CC[C@@H]2CN(Cc2ccccc2)C3)[nH]c(=O)[nH]1`, the “Percent Effect” value is recorded as 2.734%.

For the compound `O=C(c1ccnnc1)N1C[C@@H]2CC[C@H](Oc3cccc(F)c3)[C@@H]2C1`, the “Percent Effect” value is listed as -13.73%.

Turning to `COCCN1CCC(c2nc3ccccc3[nH]2)CC1`, the “Percent Effect” value was 5.31%.

With `Cc1ccc(NC(=O)CN[C@H](C(N)=O)C(C)C)cc1F`, the “Percent Effect” value is reported as -36.68%. As to `Cn1cc(S(=O)(=O)NCCc2nnc3ccccn23)cn1`, the “Percent Effect” value was -3.582%. With `COCCN1CCC(CN(Cc2ccncc2)C2CCC2)CC1`, the “Percent Effect” value worked out at 3.665%.

As for `O=C(NCC1CCOCC1)c1cc(-c2ccncc2)c2cnccc2n1`, the “Percent Effect” value worked out at 108.8%. `O=S(=O)(C1CC1)N1CCc2ncnc(-c3ccc(F)cc3)c2CC1`: the “Percent Effect” value is on record as 10.52%. For `COc1ccc(-c2ccccc2CCN)c(OC)c1OC` the value was -10.47%; for `O=C(O)C(F)(F)F.O=C(c1ccco1)N1C[C@@H]2CN(c3ccccn3)C[C@@H]2C1`, -23.25%; for `Cc1c(C(=O)NC2CCCOc3cc(Cl)ccc32)cnn1C` (stereo not drawn), 96.08%. For `COCCN1C[C@@H]2CN(Cc3ccsc3)CCC[C@]2(C(=O)O)C1.O=C(O)C(F)(F)F.O=C(O)C(F)(F)F` the value was 4.755%; for `Cn1cc(CNC(=O)c2cc3c(s2)CCCCC3)cn1`, -22.89%; for `CCN(CC)C(C)CNC(=O)c1cccnc1Oc1cccnc1` (stereo not drawn), -104.8%.

Turning to `Cn1cnnc1C1CCCN(C(=O)c2cc3ccccc3[nH]2)C1` (stereo not drawn), the “Percent Effect” value worked out at 124.8%. Regarding `Cc1cc(C)c(S(N)(=O)=O)cc1C(=O)NCC1Cc2ccccc2O1` (stereo not drawn), the “Percent Effect” value is recorded as -3.139%. For `O=C(O)C(F)(F)F.O=C(O)C(F)(F)F.c1cn2c(n1)CN(CC1CC1)CC(CN1CCOCC1)C2` (stereo not drawn), the “Percent Effect” value is on record as 13.29%. Then `CC(=O)NCC(=O)N1Cc2nccn2CC(CN2CCCC2=O)C1` (stereo not drawn), with 14.08%; and `CS(=O)(=O)N1C[C@H]2CCC[C@@]2(COCC2CCOCC2)C1`, with -10.38%. Take `CN(Cc1ncnn1C)C(=O)CCn1ccc2ccccc21`: the “Percent Effect” value is recorded as -15.17%. On to `c1cc(-c2c[nH]c([C@@H]3COCCN3Cc3csnn3)n2)ccn1`, for which the “Percent Effect” value is listed as 7.154%. Then `c1ccc(-c2noc(C3CCN(CCn4cccn4)CC3)n2)cc1`, with 4.986%; and `O=C(CN1CCCS1(=O)=O)NCCOc1ccc2c(c1)CCC2`, with -4.434%; and `COC[C@]12COC[C@H]1CN(C(=O)C1CCSCC1)C2`, with -5.007%. For `COCCN(CCOC)C(=O)c1ccoc1C`, the “Percent Effect” value was determined as -2.566%.

With `Cc1nncn1CCNC(=O)C(C)(C)c1cccc(Cl)c1`, the “Percent Effect” value is recorded as -9.762%. For `CC(=O)NCc1nc(CC(C)C)nn1-c1cccc(C)c1`, the “Percent Effect” value was -6.896%. Consider `O=C1NCCN1C1CCN(Cc2nc(-c3ccccc3)no2)CC1`, for which the “Percent Effect” value was 96.78%. Take `CC(C)Cc1noc(CN2CCOC(Cn3cncn3)C2)n1` (stereo not drawn): the “Percent Effect” value was found to be -1.295%.

Take `COCc1ccccc1C(=O)N1CCCC(n2nc(C)cc2C)C1` (stereo not drawn): the “Percent Effect” value is on record as 4.248%.

Turning to `N[C@H]1CN(C(=O)c2ccccc2OCCc2ccccc2)C[C@@H]1C1CC1`, the “Percent Effect” value is given as 18.87%. For the compound `CNc1ncc(CN(C)c2nccc(CCC(F)(F)F)n2)cn1`, the “Percent Effect” value is given as -7.876%. `O=C1COc2ccc(S(=O)(=O)NCc3ccccc3)c3c2N1CCC3`: the “Percent Effect” value stood at -7.83%. As for `CCCc1cc(C(=O)N(C)Cc2cccc3cnccc23)n(C)n1`, the “Percent Effect” value is reported as -5.635%. Consider `COCc1ccccc1C(=O)N1CCC(CNC(=O)OC(C)(C)C)C1` (stereo not drawn), for which the “Percent Effect” value is reported as -8.221%. For the compound `CC(O)CN(CC(=O)NC(=O)NC1CC1)c1ccccc1` (stereo not drawn), the “Percent Effect” value is 10.44%. As to `CCOCC(O)CN1CCN(C(=O)c2ccc(OC)cc2)CC1` (stereo not drawn), the “Percent Effect” value is given as 101.3%.

Regarding `COc1cccc(CCC(=O)N2CCC[C@@H](N)[C@@H]2c2ccccc2F)c1.Cl`, the “Percent Effect” value came out at 156.6%.

With `Cc1cc(C(F)(F)F)nc(C2COCCN2S(C)(=O)=O)n1` (stereo not drawn), the “Percent Effect” value was found to be 108.9%. As to `COc1cccc(CN2CC[C@H](c3nnc(-c4ccco4)o3)C2)c1`, the “Percent Effect” value is 18.39%. `CC1CN(c2ccc(CNC(=O)NCc3ccoc3)cn2)CCO1` (stereo not drawn): the “Percent Effect” value is listed as 4.131%. For the compound `O=C(NCCC1CN(C2CCCC2)CCO1)c1cc(=O)[nH]c(=O)[nH]1` (stereo not drawn), the “Percent Effect” value is 90.1%.

Regarding `CC(C)CC(C#N)NC(=O)c1ccc(Oc2cccnc2)cc1` (stereo not drawn), the “Percent Effect” value was found to be 0.407%. As for `CCOc1ccccc1-c1noc(CN2CCN(CCOC)CC2)n1`, the “Percent Effect” value was found to be 9.475%. With `Nc1ncc(C(=O)N2CCC3(CCCO3)CC2)c(-c2ccccc2)n1`, the “Percent Effect” value was -10.16%. As to `CCCS(=O)(=O)N1CCC2(CN(c3cnn(C)c3)C(=O)CN2C)C1.O=C(O)C(F)(F)F` (stereo not drawn), the “Percent Effect” value is -3.589%.

As for `CC(NCc1ccc(OCC(N)=O)cc1)c1ccc(Cl)c(Cl)c1.Cl` (stereo not drawn), the “Percent Effect” value is 11.22%. Take `Cn1ncnc1NCc1ccc(Br)cc1`: the “Percent Effect” value is listed as 79.22%. Regarding `CN(C)C(=O)c1cnn2c1OCCC2`, the “Percent Effect” value is 85.82%. As for `COCCC(=O)N(C)Cc1nc(C(F)(F)F)cs1`, the “Percent Effect” value turned out to be 98.57%.

As for `O=C(NCC(O)c1ccc(F)cc1F)c1cccc(F)c1` (stereo not drawn), the “Percent Effect” value is on record as -1.094%.

For `CC(C)[C@@H]1CN(c2ccc(F)cn2)C[C@H]1NS(C)(=O)=O`, the “Percent Effect” value worked out at -10.09%. Take `Cc1cc(N2CCC(N(C)C(=O)Nc3ccccc3)CC2)nc(C)n1`: the “Percent Effect” value stood at 1.821%. Turning to `CS(=O)(=O)c1cccc(S(=O)(=O)NC(=O)CC2CCCC2)c1`, the “Percent Effect” value is on record as -23.12%. `O=C(O)C(F)(F)F.c1ccc(CN2Cc3nccn3CC(Cn3cncn3)C2)nc1` (stereo not drawn): the “Percent Effect” value is 98.39%. For `Cc1ccc(CN2CCC3(CC2)CC(c2cccnc2)C(=O)N3C)o1.O=C(O)C(F)(F)F.O=C(O)C(F)(F)F` (stereo not drawn), the “Percent Effect” value was determined as 111.7%. Take `CCS(=O)(=O)N1C[C@@H](C(=O)NC(C)C)[C@@]2(Cc3ccccc3C(=O)N2)C1`: the “Percent Effect” value amounted to 141.4%. Take `CC(C1CCN(Cc2cnn(C)c2C2CC2)CC1)N1CCCC1` (stereo not drawn): the “Percent Effect” value turned out to be 22.88%. Take `O=C(O)Cn1ccc(=O)c2ccccc21`: the “Percent Effect” value was 101.5%. Turning to `CC1CN(C(=O)CN(Cc2ccccc2)C2CC2)CCO1` (stereo not drawn), the “Percent Effect” value came out at 126.4%. For `CCOCC1CN(Cc2ccc3c(c2)OCO3)Cc2ncn(C)c21` (stereo not drawn) the value was 101.2%. Regarding `COc1cc(NCCNC(=O)c2ccc3[nH]ccc3c2)cc(OC)c1`, the “Percent Effect” value worked out at -37.35%. On to `CCOC(=O)c1coc(N2CCC(N3CCC(O)CC3)CC2)n1`, for which the “Percent Effect” value worked out at -0.9238%. Then `CC(=O)Nc1nc(C(=O)NC(C)c2cccnc2)cs1` (stereo not drawn), with -4.684%; and `CN1CCN(C)C2(CCN(Cc3ccc(C4CCCO4)s3)CC2)C1` (stereo not drawn), with -8.087%. In the case of `Cc1ccc(OCCN(C)Cc2cscn2)cc1`, the “Percent Effect” value is listed as -7.225%.

Take `COCc1ncn2c1CN(C(=O)c1cccc3cccnc13)CC2.O=C(O)C(F)(F)F`: the “Percent Effect” value stood at 103%. For `CCC(C)(C)NC(=O)Cn1nc(C)nc1-c1cccc(C)c1`, the “Percent Effect” value is -9.782%. As to `CCOC1COC2(CCN(c3cccc(C)n3)CC2)C1.O=C(O)C(F)(F)F` (stereo not drawn), the “Percent Effect” value is given as 89.3%. For `Cc1ccc(S(=O)(=O)N2CCC(S(C)(=O)=O)CC2)cc1C` the value was 132.3%. For the compound `Cc1cc(C(=O)N2C[C@@H]3[C@@H](C2)OCC(=O)N3CC2CC2)no1`, the “Percent Effect” value worked out at 15.73%. For the compound `CN1CCN(C(=O)[C@H]2C[C@H]3[C@H](CCN3Cc3nccs3)O2)CC1`, the “Percent Effect” value was 108.2%. For `CCCC(=O)N(CCN1CCOCC1)c1nc2c(OC)ccc(C)c2s1.Cl` the value was 15.71%; for `O=c1[nH]nc2c(N3CCCCCC3)nccn12`, 114.9%; for `CN(C)c1ccc(C(=O)N2CCCC2c2cnn(C)c2)nn1` (stereo not drawn), 5.055%. As for `CN(C)c1cc(CNC(=O)c2cn(-c3ccc(F)cc3)nn2)ccn1`, the “Percent Effect” value came to -3.053%. Then `Fc1ccc(CN2CCC3(CC2)CCN(Cc2nccs2)CC3)cc1.O=C(O)C(F)(F)F.O=C(O)C(F)(F)F`, with 3.556%; and `CCc1cc(N[C@H](C(N)=O)[C@@H](C)CC)n2nccc2n1`, with -8.924%; and `CCN(CC(F)(F)F)C(=O)C1CCCN(Cc2cscn2)C1` (stereo not drawn), with 6.1%. For `CCOC(=O)NCCC(=O)NCc1ccc(Oc2ccc(F)cc2)nc1` the value was -9.89%; for `Cn1cc(N2CC3(CCN(S(=O)(=O)C4CC4)C3)CC2=O)cn1` (stereo not drawn), -15.9%; for `c1ccc2c(c1)OCCCC2NCc1nnc2n1CCCCC2` (stereo not drawn), -26%.

On to `CC(C)n1c(=O)c2ccccc2n(CCN2CCCCC2)c1=O`, for which the “Percent Effect” value stood at 58.61%.

Source of the values: ChEMBL document CHEMBL3988442, “University of Dundee, Small-Polar-MMV Screening Library” (2021).
